# According to article PMC7862700, “An all-to-all approach to the identification of sequence-specific readers for epigenetic DNA modifications on cytosine”:
# What was measured:
# Assay in all cases: DAPPL (digital affinity profiling via proximity ligation, sequencing); 10 mM Tris-HCl pH 7.5, 50 mM NaCl, 1 mM DTT, 4% glycerol, room temperature, 30 min; GST-TFs on glutathione beads, 16-mer random dsDNA library, 0.1% formaldehyde crosslink after washing; high values mean tight binding
# Details in all cases: protein: recombinant; tags: N-terminal GST; dsDNA, one strand shown
# ELK1 = molecular target: T1, ELK1 (Homo sapiens, UniProt P19419 1-428)
# T1 sequence: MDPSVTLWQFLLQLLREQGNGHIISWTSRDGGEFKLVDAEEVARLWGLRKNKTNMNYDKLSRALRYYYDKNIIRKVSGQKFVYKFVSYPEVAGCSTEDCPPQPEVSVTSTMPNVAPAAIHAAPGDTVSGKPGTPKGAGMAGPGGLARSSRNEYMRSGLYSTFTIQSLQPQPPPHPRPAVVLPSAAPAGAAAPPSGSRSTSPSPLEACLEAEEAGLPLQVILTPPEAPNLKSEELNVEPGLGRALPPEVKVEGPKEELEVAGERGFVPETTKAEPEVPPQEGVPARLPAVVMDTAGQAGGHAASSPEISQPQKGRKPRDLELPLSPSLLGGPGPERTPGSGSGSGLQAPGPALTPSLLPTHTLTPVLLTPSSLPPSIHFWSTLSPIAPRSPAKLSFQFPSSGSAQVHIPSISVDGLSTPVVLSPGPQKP
# Procedure, shortened: (§1)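 Beads coated with glutathione captured GST-fused human transcription factors that had been expressed in yeast, and the factors were then given DNA barcodes and pooled with a tag-only sample. The pools were incubated with 200 nmole of a random double-stranded 16-mer DNA library in Tris/NaCl/DTT/glycerol buffer for 30 min at room temperature, washed, crosslinked with 0.1% formaldehyde and proximity-ligated with BsaI/T4 ligase at 37 °C for 1 h. PCR amplification and Illumina NextSeq500 sequencing came last. Binding signal is each hexamer's read frequency for a factor divided by its frequency for the tag-only sample.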
# GABPA = molecular target: T2, GABPA (Homo sapiens, UniProt Q06546 1-454)
# T2 sequence: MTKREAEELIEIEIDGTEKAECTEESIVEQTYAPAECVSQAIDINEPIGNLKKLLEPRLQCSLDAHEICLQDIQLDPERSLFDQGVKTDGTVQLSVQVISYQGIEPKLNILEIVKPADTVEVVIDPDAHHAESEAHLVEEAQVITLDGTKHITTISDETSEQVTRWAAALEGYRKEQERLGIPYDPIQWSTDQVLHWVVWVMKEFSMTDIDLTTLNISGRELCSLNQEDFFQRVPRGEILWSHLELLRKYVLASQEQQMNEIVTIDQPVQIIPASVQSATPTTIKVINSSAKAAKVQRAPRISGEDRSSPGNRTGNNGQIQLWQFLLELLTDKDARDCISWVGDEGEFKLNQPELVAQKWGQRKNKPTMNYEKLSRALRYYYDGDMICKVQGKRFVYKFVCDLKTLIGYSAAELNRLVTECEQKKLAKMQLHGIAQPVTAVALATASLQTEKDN
# Procedure, shortened: as §1
# ERG = molecular target: T3, ERG (Homo sapiens, UniProt P11308 1-479)
# T3 sequence: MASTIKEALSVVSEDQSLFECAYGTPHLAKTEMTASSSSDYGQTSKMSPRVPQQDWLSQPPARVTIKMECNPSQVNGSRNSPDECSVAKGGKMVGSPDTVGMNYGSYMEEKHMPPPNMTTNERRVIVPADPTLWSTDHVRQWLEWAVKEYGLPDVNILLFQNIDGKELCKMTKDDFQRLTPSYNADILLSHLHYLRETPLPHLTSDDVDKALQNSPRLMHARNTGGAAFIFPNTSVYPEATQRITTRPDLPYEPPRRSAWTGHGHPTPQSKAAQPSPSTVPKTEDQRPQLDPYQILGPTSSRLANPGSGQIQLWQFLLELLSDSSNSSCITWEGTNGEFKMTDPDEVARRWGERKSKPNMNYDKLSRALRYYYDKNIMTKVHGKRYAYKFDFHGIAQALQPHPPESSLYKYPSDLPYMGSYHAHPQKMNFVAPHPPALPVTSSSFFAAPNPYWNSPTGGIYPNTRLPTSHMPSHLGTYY
# Procedure, shortened: as §1
# ELF1 = ELF1 (Homo sapiens, UniProt P32519 1-619)
# Procedure, shortened: as §1
# SPIB = SPIB (Homo sapiens, UniProt Q01892 1-262)
# Procedure, shortened: as §1
# ELK3 = molecular target: T4, ELK3 (Homo sapiens, UniProt P41970 1-407)
# T4 sequence: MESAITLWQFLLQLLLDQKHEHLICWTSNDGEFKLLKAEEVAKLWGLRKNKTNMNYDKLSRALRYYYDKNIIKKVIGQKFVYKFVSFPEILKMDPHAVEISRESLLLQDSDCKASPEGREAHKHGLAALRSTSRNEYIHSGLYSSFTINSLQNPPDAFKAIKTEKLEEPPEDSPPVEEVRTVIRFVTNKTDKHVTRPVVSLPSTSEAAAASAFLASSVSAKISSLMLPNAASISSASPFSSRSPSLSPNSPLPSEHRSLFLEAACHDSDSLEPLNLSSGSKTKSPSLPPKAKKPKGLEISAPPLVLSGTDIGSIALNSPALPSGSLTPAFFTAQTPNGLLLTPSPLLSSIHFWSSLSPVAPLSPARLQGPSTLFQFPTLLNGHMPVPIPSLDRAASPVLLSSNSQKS
# Procedure, shortened: as §1
# ELF4 = ELF4 (Homo sapiens, UniProt Q99607 1-663)
# Procedure, shortened: as §1
# ELK4 = molecular target: T5, ELK4 (Homo sapiens, UniProt P28324-2 1-405)
# T5 sequence: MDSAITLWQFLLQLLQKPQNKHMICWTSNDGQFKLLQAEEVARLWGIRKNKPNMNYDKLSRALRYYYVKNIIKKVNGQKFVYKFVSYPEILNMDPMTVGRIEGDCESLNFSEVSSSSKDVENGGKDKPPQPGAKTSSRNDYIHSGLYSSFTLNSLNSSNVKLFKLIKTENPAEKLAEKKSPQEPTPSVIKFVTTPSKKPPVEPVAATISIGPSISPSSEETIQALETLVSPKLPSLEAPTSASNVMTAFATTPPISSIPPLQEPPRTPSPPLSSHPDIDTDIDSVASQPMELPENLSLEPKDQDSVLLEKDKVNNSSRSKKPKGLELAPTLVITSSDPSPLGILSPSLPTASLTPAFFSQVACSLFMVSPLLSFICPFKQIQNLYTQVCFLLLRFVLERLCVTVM
# Procedure, shortened: as §1
# ELF3 = molecular target: T6, ELF3 (Homo sapiens, UniProt P78545 1-371)
# T6 sequence: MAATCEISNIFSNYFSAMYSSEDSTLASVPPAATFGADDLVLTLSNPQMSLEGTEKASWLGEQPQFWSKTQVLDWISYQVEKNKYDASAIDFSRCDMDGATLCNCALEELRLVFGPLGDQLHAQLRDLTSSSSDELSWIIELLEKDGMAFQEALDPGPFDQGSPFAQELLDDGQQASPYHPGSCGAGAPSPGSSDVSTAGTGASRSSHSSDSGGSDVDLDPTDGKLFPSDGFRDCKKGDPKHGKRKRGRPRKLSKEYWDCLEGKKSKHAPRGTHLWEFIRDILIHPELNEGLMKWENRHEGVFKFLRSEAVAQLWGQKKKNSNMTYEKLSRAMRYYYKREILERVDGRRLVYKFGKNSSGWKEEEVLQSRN
# Procedure, shortened: as §1
# ETV1 = ETV1 (Homo sapiens, UniProt P50549 1-477)
# Procedure, shortened: as §1
# ETV3L = molecular target: T7, ETV3L (Homo sapiens, UniProt Q6ZN32 1-361)
# T7 sequence: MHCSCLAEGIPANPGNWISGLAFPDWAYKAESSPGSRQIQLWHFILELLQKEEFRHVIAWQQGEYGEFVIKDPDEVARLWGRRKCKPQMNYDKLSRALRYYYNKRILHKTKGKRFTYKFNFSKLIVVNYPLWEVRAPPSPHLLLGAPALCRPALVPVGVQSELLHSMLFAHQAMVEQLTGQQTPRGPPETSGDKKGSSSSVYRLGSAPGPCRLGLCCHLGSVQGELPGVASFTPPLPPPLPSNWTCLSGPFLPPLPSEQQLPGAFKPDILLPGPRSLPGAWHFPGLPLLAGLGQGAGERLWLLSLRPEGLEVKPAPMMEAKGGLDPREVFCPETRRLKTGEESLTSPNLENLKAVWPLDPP
# Procedure, shortened: as §1
# ETS2 = molecular target: T8, ETS2 (Homo sapiens, UniProt P15036 1-469)
# T8 sequence: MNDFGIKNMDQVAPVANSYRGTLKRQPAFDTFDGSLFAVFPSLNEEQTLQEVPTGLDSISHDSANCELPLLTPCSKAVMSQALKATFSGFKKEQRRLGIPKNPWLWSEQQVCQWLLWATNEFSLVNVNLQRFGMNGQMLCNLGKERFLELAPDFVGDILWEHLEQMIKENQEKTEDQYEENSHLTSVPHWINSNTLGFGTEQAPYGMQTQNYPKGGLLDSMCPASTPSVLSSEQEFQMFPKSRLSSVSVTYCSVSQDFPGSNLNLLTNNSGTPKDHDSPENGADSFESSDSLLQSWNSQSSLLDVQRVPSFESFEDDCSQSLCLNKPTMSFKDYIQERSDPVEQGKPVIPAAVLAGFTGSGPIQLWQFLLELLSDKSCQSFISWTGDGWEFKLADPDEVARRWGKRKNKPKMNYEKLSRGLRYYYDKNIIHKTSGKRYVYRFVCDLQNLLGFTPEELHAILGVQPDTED
# Procedure, shortened: as §1
# SPDEF = molecular target: T9, SPDEF (Homo sapiens, UniProt O95238 1-335)
# T9 sequence: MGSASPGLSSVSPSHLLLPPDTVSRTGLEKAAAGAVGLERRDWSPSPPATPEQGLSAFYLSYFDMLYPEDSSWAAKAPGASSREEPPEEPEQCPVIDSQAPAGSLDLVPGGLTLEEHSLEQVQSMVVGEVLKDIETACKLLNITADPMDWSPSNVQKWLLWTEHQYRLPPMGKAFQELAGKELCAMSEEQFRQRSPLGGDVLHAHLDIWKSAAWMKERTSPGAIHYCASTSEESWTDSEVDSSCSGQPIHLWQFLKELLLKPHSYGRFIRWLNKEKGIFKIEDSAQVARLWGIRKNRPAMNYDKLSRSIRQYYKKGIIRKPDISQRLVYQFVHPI
# Procedure, shortened: as §1
# ETV7 = molecular target: T10, ETV7 (Homo sapiens, UniProt Q9Y603 1-341)
# T10 sequence: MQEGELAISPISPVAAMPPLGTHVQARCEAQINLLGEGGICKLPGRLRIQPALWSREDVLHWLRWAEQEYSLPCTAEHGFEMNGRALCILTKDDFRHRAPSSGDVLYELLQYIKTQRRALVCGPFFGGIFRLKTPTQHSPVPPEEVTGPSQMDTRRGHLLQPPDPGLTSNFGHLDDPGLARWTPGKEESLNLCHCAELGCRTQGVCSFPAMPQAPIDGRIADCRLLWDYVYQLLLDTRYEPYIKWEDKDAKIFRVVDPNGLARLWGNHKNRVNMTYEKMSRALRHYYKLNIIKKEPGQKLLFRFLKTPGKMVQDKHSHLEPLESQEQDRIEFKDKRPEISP
# Procedure, shortened: as §1
# ETV3 = molecular target: T11, ETV3 (Homo sapiens, UniProt P41162-2 1-143)
# T11 sequence: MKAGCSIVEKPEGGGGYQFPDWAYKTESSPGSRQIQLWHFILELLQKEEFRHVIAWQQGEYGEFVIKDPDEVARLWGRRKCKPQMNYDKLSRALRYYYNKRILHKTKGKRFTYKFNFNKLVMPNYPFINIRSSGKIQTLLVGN
# Procedure, shortened: as §1
# ETV6 = ETV6 (Homo sapiens, UniProt P41212 1-452)
# Procedure, shortened: as §1
# ELF1, sequence (P32519 whole entry): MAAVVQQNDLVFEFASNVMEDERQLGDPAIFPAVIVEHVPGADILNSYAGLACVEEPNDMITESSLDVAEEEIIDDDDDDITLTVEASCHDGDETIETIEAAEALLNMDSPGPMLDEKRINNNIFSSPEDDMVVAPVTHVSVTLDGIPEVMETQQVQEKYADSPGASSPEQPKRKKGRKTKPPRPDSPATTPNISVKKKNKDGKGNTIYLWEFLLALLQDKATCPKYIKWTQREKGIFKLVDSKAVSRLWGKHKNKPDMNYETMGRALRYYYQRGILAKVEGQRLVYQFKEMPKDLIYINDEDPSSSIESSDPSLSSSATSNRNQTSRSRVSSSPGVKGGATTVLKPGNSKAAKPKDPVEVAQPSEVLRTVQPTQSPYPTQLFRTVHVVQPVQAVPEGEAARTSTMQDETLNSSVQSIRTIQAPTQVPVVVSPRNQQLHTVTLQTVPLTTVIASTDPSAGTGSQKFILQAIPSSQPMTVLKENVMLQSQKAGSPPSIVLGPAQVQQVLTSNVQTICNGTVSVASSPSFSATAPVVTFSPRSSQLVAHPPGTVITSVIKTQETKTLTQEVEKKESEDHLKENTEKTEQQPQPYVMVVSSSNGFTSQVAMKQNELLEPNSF
# ELF4, sequence (Q99607 whole entry): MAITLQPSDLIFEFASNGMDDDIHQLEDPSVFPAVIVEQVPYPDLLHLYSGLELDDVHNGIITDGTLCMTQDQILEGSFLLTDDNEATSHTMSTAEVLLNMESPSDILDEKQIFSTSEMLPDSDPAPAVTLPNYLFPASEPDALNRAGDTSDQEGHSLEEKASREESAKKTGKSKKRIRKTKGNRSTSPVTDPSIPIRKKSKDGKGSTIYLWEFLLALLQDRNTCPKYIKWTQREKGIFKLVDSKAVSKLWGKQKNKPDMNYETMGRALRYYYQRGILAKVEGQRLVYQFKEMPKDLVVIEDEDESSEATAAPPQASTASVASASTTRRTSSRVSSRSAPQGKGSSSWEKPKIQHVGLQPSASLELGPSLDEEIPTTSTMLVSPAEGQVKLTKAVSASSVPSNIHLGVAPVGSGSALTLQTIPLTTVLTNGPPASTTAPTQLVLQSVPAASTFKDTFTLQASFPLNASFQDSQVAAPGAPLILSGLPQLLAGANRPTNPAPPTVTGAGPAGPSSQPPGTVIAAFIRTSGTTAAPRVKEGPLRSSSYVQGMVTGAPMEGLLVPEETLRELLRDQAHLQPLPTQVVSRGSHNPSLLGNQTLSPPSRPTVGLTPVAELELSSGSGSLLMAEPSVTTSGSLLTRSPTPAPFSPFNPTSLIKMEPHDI
# ETV6, sequence (P41212 whole entry): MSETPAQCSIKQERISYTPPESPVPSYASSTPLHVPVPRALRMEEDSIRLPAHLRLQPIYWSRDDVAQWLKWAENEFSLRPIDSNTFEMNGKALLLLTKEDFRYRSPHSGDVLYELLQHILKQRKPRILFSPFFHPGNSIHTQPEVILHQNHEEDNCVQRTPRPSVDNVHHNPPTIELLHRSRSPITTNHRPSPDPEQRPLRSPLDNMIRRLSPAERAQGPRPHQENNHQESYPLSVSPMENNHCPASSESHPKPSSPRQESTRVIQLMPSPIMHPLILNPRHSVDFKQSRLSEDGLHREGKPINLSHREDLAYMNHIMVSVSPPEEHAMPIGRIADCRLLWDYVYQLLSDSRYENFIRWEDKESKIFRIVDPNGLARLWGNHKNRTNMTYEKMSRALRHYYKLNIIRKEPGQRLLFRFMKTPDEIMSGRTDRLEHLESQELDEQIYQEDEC
# SPIB, sequence (Q01892 whole entry): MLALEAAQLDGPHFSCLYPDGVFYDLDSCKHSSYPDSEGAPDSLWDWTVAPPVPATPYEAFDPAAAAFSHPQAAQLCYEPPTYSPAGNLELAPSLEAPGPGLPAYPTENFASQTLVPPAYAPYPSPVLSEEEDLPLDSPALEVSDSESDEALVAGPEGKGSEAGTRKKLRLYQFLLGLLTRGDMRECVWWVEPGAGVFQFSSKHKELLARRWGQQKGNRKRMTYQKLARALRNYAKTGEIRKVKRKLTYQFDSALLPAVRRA
# ETV1, sequence (P50549 whole entry): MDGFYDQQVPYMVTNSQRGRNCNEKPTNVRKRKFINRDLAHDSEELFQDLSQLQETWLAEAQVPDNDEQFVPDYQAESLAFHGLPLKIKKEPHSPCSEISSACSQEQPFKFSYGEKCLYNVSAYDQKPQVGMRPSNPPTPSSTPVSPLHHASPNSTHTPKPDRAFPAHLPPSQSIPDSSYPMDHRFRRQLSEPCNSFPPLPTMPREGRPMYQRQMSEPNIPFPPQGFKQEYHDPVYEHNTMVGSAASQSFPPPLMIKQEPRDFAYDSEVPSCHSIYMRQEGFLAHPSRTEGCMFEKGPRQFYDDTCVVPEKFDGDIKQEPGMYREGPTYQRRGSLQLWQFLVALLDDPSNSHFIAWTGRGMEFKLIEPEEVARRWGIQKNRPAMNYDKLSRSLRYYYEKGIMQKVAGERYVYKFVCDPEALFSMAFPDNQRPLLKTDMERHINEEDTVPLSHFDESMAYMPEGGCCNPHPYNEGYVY
sequence,measurement,setting,value
CGCGAT,binding signal,ELK1,"1.07 fold enrichment (6-mer frequency, TF over GST control)"
same,binding signal,GABPA,"1.09 fold enrichment (6-mer frequency, TF over GST control)"
same,binding signal,ERG,"1.09 fold enrichment (6-mer frequency, TF over GST control)"
same,binding signal,ELF1,"1.06 fold enrichment (6-mer frequency, TF over GST control)"
same,binding signal,SPIB,"1.03 fold enrichment (6-mer frequency, TF over GST control)"
same,binding signal,ELK3,"1.07 fold enrichment (6-mer frequency, TF over GST control)"
same,binding signal,ELF4,"1.07 fold enrichment (6-mer frequency, TF over GST control)"
same,binding signal,ELK4,"1.22 fold enrichment (6-mer frequency, TF over GST control)"
same,binding signal,ELF3,"1.15 fold enrichment (6-mer frequency, TF over GST control)"
same,binding signal,ETV1,"1.08 fold enrichment (6-mer frequency, TF over GST control)"
same,binding signal,ETV3L,"1.06 fold enrichment (6-mer frequency, TF over GST control)"
same,binding signal,ETS2,"1.07 fold enrichment (6-mer frequency, TF over GST control)"
same,binding signal,SPDEF,"1.05 fold enrichment (6-mer frequency, TF over GST control)"
same,binding signal,ETV7,"1.05 fold enrichment (6-mer frequency, TF over GST control)"
same,binding signal,ETV3,"1.08 fold enrichment (6-mer frequency, TF over GST control)"
same,binding signal,ETV6,"1.05 fold enrichment (6-mer frequency, TF over GST control)"
